Results taken from PubChem BioAssay (Tox21).
Values without a mark were called inactive. Records with an inconclusive call do not appear. Entries that show only a call come without a potency. Active and inactive are the calls of the source. Calls come from the whole dose curve; as a rule, active = well fitted curve in the direction sought with a large enough effect in the repeat runs; inconclusive = weak or mixed curves; inactive = no such curve, though single readings can be large; an effect the other way counts as inactive or inconclusive.

Columns and labels:
[1] = Caspase-3/7 induction in HepG2 cells by small molecules, qHTS assay (AID 1346978); note: nearly all actives have a fitted effect of over 15% in size
How it was run: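 Wild-type HepG2 cells, 2,000/well, settled 5 hr at 37 C and 5% CO2, then compound-treated for 17 hr; caspase-3/7 activity read by luminescent Caspase-Glo 3/7 after 30 min at room temperature.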

[2] = Caspase-3/7 induction in CHO-K1 cells by small molecules, qHTS cell viability counter screen (AID 1346979); note: nearly all actives have a fitted effect of over 35% in size; note: potency is the fitted concentration of half-maximal effect
How it was run: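 Wild-type CHO-K1 cells (1,500/well) treated with compound after 5 h plating; after 16 h at 37C, viability read as CellTiter-Fluor fluorescence following 1 h reagent incubation, in the same wells as the caspase read.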

[3] = Caspase-3/7 induction in CHO-K1 cells by small molecules, qHTS assay (AID 1346980); note: nearly all actives have a fitted effect of over 15% in size
How it was run: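 Wild-type CHO-K1 cells exposed to compounds for 17hr at 37 C, 5% CO2. Caspase-3/7 activity then measured by Caspase-Glo 3/7 luminescence after 30min at room temperature.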

[4] = Caspase-3/7 induction in HepG2 cells by small molecules, qHTS cell viability counter screen (AID 1346981); note: nearly all actives have a fitted effect of over 30% in size; note: potency is the fitted concentration of half-maximal effect
How it was run: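 Wild-type HepG2 cells (2,000/well) were allowed to settle for 5 hr at 37 C, 5% CO2, then dosed with compounds in DMSO by pin transfer. After 16 hr at 37 C, CellTiter-Fluor was added and fluorescence read 1 hr later.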

[5] = biological target: Nuclear receptor subfamily 1 group I member 2 (Homo sapiens) (UniProt O75469); assay: Human pregnane X receptor (PXR) small molecule agonists, qHTS assay (AID 1346982); note: nearly all actives have a fitted effect of over 35% in size; note: potency is the fitted concentration of half-maximal effect
Nuclear receptor subfamily 1 group I member 2 (Homo sapiens), sequence (O75469 whole entry, looked up): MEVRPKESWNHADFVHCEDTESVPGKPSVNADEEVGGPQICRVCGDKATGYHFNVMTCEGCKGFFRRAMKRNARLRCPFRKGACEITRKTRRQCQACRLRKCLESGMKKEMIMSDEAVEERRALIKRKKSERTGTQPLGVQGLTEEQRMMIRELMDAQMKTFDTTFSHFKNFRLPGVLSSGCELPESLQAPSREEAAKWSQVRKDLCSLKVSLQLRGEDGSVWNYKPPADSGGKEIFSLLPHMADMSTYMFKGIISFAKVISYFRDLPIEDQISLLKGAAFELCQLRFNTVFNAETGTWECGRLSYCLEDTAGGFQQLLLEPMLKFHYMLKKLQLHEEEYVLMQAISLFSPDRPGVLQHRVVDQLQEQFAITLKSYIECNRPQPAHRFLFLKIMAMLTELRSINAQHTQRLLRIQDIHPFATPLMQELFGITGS
How it was run: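 PXR-Luc HepG2 cells (CYP3A4 promoter-driven luciferase) were seeded in medium with 5% charcoal-stripped FBS, left 5 hr at 37 C, then exposed to compounds in DMSO for 24 hr. Luminescence was read after ONE-Glo addition.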

[6] = biological target: Cytochrome P450 2D6 (Homo sapiens) (UniProt P10635); assay: Cytochrome P450 Family 2 Subfamily D Member 6 (CYP2D6) small molecule antagonists: luciferase reporter qHTS assay (AID 1671196); note: nearly all actives have a fitted effect of over 50% in size; note: potency is the fitted concentration of half-maximal effect
Cytochrome P450 2D6 (Homo sapiens), sequence (P10635 whole entry, looked up): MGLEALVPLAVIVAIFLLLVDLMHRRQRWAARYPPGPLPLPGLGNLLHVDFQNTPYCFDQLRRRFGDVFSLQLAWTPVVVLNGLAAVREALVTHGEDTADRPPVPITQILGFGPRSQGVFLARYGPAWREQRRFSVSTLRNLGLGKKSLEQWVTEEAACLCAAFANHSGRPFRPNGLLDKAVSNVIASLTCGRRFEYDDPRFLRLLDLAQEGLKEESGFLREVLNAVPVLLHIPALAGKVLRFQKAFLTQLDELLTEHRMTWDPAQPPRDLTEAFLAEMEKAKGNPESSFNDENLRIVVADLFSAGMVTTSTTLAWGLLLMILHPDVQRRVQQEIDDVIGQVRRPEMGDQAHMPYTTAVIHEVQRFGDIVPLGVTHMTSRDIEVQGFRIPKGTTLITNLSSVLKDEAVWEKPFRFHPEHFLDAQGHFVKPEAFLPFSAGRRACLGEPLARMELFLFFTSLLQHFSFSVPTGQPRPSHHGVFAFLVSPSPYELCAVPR
How it was run: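 CYP2D6 enzyme–substrate mix was held with compound for 10 min at room temperature, then NADPH regeneration solution was added and the reaction ran 1 h at room temperature. Luciferin product was detected by luminescence after 20 min with detection reagent.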

[7] = biological target: Cytochrome P450 2C19 (Homo sapiens) (UniProt P33261); assay: Cytochrome P450 Family 2 Subfamily C Member 19 (CYP2C19) small molecule antagonists: luciferase reporter qHTS assay (AID 1671197); note: nearly all actives have a fitted effect of over 65% in size; note: potency is the fitted concentration of half-maximal effect
Cytochrome P450 2C19 (Homo sapiens), sequence (P33261 whole entry, looked up): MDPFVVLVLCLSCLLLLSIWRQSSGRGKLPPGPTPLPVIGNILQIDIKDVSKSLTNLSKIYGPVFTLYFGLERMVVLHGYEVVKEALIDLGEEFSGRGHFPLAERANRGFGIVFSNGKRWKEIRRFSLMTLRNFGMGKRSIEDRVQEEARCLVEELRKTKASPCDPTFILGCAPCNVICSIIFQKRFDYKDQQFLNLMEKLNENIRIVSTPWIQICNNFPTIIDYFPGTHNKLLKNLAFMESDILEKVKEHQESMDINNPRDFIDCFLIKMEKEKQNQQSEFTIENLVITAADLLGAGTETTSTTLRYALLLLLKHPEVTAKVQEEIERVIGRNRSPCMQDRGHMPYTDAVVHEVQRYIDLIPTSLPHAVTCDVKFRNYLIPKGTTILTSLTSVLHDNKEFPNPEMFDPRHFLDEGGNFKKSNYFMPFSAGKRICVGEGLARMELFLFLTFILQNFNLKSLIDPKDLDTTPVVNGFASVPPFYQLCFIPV
How it was run: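 Luminescent readout of CYP2C19 activity: luciferin product detected 20 min after adding detection reagent. Before that, compound and enzyme-substrate mix preincubated 10 min at room temperature; NADPH-regenerating system started a 1 h, 37C reaction. Ketoconazole as positive control.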

Row | Structure (SMILES) | Potency [1] | Potency [2] | outcome [3] | Potency [4] | Potency [5] | Potency [6] | Potency [7]
1 | CCOc1ncc(F)c(=O)[nH]1 | inactive | inactive | inactive | inactive | inactive | inactive | inactive
2 | c1ccc(CNc2ncnc3c2ncn3C2CCCCO2)cc1 (configuration not stated) | inactive | inactive | inactive | inactive | 21.7 µM (active) | inactive | –
3 | CC(C)C(=O)OCCOc1ccccc1 | inactive | inactive | inactive | inactive | inactive | inactive | 39.9 µM (active)
4 | CC(C)OC(=O)c1ccccc1C(=O)OC(C)C | inactive | inactive | inactive | inactive | inactive | inactive | 79.6 µM (active)
5 | CCc1ccc(C)cc1 | inactive | inactive | inactive | inactive | inactive | inactive | inactive
6 | O=C(O)c1cccc(C[C@@H]2COc3ccc(OCc4nc5cc(F)ccc5s4)cc3[C@@H]2O)c1 | inactive | inactive | inactive | inactive | inactive | inactive | inactive
7 | CN1C(CSCC(F)(F)F)Nc2cc(Cl)c(S(N)(=O)=O)cc2S1(=O)=O (configuration not stated) | inactive | inactive | inactive | inactive | 29.8 µM (active) | inactive | inactive
8 | O=S(=O)(O)CO | inactive | inactive | inactive | inactive | inactive | inactive | 35.1 µM (active)
9 | O=CNNC=O | inactive | inactive | inactive | inactive | inactive | inactive | inactive
10 | CC(C)c1ccc(C#N)cc1 | inactive | inactive | inactive | inactive | inactive | inactive | inactive
11 | CCCCOC(=O)CCCCC(=O)OCCCC | inactive | inactive | inactive | inactive | inactive | inactive | 35.6 µM (active)
12 | Cc1ccc(N(CC2=NCCN2)c2cccc(O)c2)cc1 | inactive | inactive | inactive | inactive | inactive | 0.776 µM (active) | 17.4 µM (active)
13 | C1=CCC2CC=CC2C1 (configuration not stated) | inactive | inactive | inactive | inactive | 54.4 µM (active) | inactive | 70.9 µM (active)
14 | Nc1c(Cl)cc(Cl)cc1[N+](=O)[O-] | inactive | inactive | inactive | inactive | inactive | inactive | –
15 | FC(F)(F)C(F)(F)C(F)(F)C(F)(F)CCI | inactive | inactive | inactive | inactive | inactive | inactive | inactive
16 | c1ccc(CCCc2ccncc2)cc1 | inactive | inactive | inactive | inactive | 30.6 µM (active) | 4.48 µM (active) | 0.633 µM (active)
17 | Nc1ccc(F)cc1 | inactive | inactive | inactive | inactive | inactive | inactive | inactive
18 | CCCCCCOC(=O)CCCCC | inactive | inactive | inactive | inactive | inactive | inactive | inactive
19 | CCN(CC)CCNC(=O)c1cc(Cl)c(N)cc1OC | inactive | inactive | inactive | inactive | inactive | 7.76 µM (active) | inactive
20 | CCSC(=O)N(CC)CC | inactive | inactive | inactive | inactive | inactive | inactive | inactive

Row | Structure (SMILES) | Potency [1] | Potency [2] | outcome [3] | Potency [4] | Potency [5] | Potency [6] | Potency [7]
21 | O=C(O)CCC(=O)OC[C@@H](NC(=O)C(Cl)Cl)[C@H](O)c1ccc([N+](=O)[O-])cc1 | inactive | inactive | inactive | inactive | inactive | inactive | –
22 | CCCC(=O)OC(=O)CCC | inactive | inactive | inactive | inactive | inactive | inactive | inactive
23 | ClC1=C(Cl)C1(Cl)Cl | inactive | inactive | inactive | inactive | inactive | inactive | inactive
24 | CC(C)N=C=NC(C)C | inactive | inactive | inactive | inactive | inactive | inactive | inactive
25 | Oc1cccc2[nH]ccc12 | inactive | inactive | inactive | inactive | inactive | 15.5 µM (active) | inactive
26 | SCCc1cnccn1 | inactive | inactive | inactive | inactive | inactive | inactive | 31.7 µM (active)
27 | CC(=O)OCC(C)C | inactive | inactive | inactive | inactive | inactive | inactive | inactive
28 | CC(C)(O)CCc1ccccc1 | inactive | inactive | inactive | inactive | inactive | inactive | 71 µM (active)
29 | CCCCCCCCCCCCCCCCCC(=O)OCC(CC)CCCC (configuration not stated) | inactive | inactive | inactive | inactive | inactive | inactive | inactive
30 | CCCCCCCC(=O)OCCCCCC | inactive | inactive | inactive | inactive | inactive | inactive | inactive
31 | O=C(O)c1cc(Cl)cc(Cl)c1O | inactive | inactive | inactive | inactive | inactive | inactive | inactive
32 | O=C(O)CCS | inactive | inactive | inactive | inactive | inactive | inactive | inactive
33 | CC(=O)C(C)=O | inactive | inactive | inactive | inactive | inactive | inactive | inactive
34 | CCCCCCCCCCCCCCCC(=O)OCC | inactive | inactive | inactive | inactive | inactive | inactive | inactive
35 | O=C1[C@@H]2[C@H]3CC[C@H](C3)[C@@H]2C(=O)N1CCCCN1CCN(c2ncccn2)CC1 | inactive | inactive | inactive | inactive | inactive | 12.3 µM (active) | inactive
36 | CC(C)(O)c1coc(S(=O)(=O)NC(=O)Nc2c3c(cc4c2CCC4)CCC3)c1 | inactive | inactive | inactive | inactive | inactive | inactive | 35.6 µM (active)
37 | O=C(c1ccccc1)C1CCC1 | inactive | inactive | inactive | inactive | inactive | inactive | inactive
38 | CC(=O)c1ccc[nH]1 | inactive | inactive | inactive | inactive | inactive | inactive | inactive
39 | C/C(C=O)=C\c1ccccc1 | inactive | inactive | inactive | inactive | 30 µM (active) | inactive | inactive
40 | CC1CCC(C(C)CS)CC1S (configuration not stated) | inactive | inactive | inactive | inactive | inactive | inactive | inactive

Row | Structure (SMILES) | Potency [1] | Potency [2] | outcome [3] | Potency [4] | Potency [5] | Potency [6] | Potency [7]
41 | CC(CO)(CO)C(=O)O | inactive | inactive | inactive | inactive | inactive | inactive | 72.4 µM (active)
42 | O=C1c2ccccc2C(=O)c2c(O)ccc(O)c21 | inactive | inactive | inactive | inactive | 4.86 µM (active) | inactive | inactive
43 | COC1CCC=CO1 (configuration not stated) | inactive | inactive | inactive | inactive | inactive | inactive | inactive
44 | [Cl][Nd]([Cl])[Cl] | inactive | inactive | inactive | inactive | inactive | inactive | inactive
45 | O=C(O)CO | inactive | inactive | inactive | inactive | inactive | inactive | inactive
46 | CCOC(=O)C(C)O (configuration not stated) | inactive | inactive | inactive | inactive | inactive | inactive | inactive
47 | O=S(=O)(Cl)c1c(Cl)cccc1Cl | inactive | inactive | inactive | inactive | inactive | 25.1 µM (active) | inactive
48 | CCCCCCC(O)CCOC(C)=O (configuration not stated) | inactive | inactive | inactive | inactive | inactive | inactive | 167 µM (active)
49 | CC(C)(C)S | inactive | inactive | inactive | inactive | inactive | 7.34 µM (active) | 41.3 µM (active)
50 | CC(=O)NCCO | inactive | inactive | inactive | inactive | inactive | inactive | inactive
51 | COC(=O)CC(C(C)=O)C(=O)OC (configuration not stated) | inactive | inactive | inactive | inactive | inactive | inactive | inactive
52 | CC(C)N(C)C | inactive | inactive | inactive | inactive | inactive | inactive | inactive
53 | Cc1ccccc1S(N)(=O)=O | inactive | inactive | inactive | inactive | inactive | inactive | inactive
54 | N[C@@H](Cc1cc(I)c(O)c(I)c1)C(=O)O | inactive | 23.7 µM (active) | inactive | inactive | inactive | inactive | inactive
55 | COC(C)(C)OC | inactive | inactive | inactive | inactive | inactive | inactive | 69 µM (active)
56 | CCN(CC)c1cccc(O)c1 | inactive | inactive | inactive | inactive | 35.1 µM (active) | 36.3 µM (active) | 5.13 µM (active)
57 | Cc1ccc(N(CCO)CCO)cc1 | inactive | inactive | inactive | inactive | inactive | inactive | 17.8 µM (active)
58 | CCN(CC)c1ccc(C(=C2C=CC(=[N+](CC)CC)C=C2)c2ccc(S(=O)(=O)O)cc2S(=O)(=O)[O-])cc1 | inactive | 15.4 µM (active) | inactive | 19.3 µM (active) | inactive | 20 µM (active) | 17.8 µM (active)
59 | CCC(C)(C)C(=O)O | inactive | inactive | inactive | inactive | inactive | inactive | inactive
60 | C[C@@H]1C[C@H]2[C@@H]3CCC4=CC(=O)C=C[C@]4(C)[C@@]3(F)[C@@H](O)C[C@]2(C)[C@@]1(O)C(=O)COP(=O)(O)O | inactive | inactive | inactive | inactive | inactive | inactive | inactive
